The target in experiment [1] is Albumin (Bos taurus) (UniProt P02769). As to the kind of experiment: bovine serum albumin binders on microarray, profiling panel, artefact control for SMM control protein annotation, biochemical, small-molecule microarray, Alexa647 label, 635/667 nm fluorescence (AID 1118).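 Note: score merges 667 nm emission intensity and signal-to-noise per printed compound spot.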 Conditions: BSA-A647 binding, fluorescence 635 nm, higher = more signal.
Experiment [2] is described as follows: small-molecule microarray binders of probe aXIP, primary screen, biochemical, NeuroSMM set, 635/667 nm fluorescence (AID 1119).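 Note: probe is the protein aXip251-270 applied at 1 µg/mL to compound-printed slides; binding of probe to printed compounds measured as 667 nm fluorescence plus signal to noise.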 Conditions: higher = more signal, called active from +8 up or from −8 down.
Experiment [3] in a line: small-molecule binders of probe aNOTCH3, primary screen, biochemical, small-molecule microarray, 635/667 nm fluorescence (AID 1120).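 Note: probe is a biotin-tagged antibody raised against NOTCH3 rather than NOTCH3 protein; score merges spot fluorescence near 667 nm with spot signal to noise.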 Conditions: higher = more signal.
Experiment [4] can be described thus: small-molecule binders of probe aNOTCH2, primary screen, biochemical, small-molecule microarray, 635/667 nm fluorescence (AID 1121).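 Note: score merges feature fluorescence read at 667 nm with its signal to noise.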 To be noted: higher = more signal.
Experiment [5] deals with Carbonic anhydrase 2 (Homo sapiens) (UniProt P00918). In words: CAII small-molecule binders, profiling panel, biochemical, small-molecule microarray, Alexa647-labelled CAII (AID 1122). To be noted: CAII-A647 binding fluorescence, higher = more signal.
Experiment [6] is described as follows: COS7 lysate on small-molecule microarray, probe aHis, 635 nm (AID 1123).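 Note: z-score combines 667nm fluorescence intensity with signal-to-noise per printed compound spot.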 Conditions: COS7 cell lysate, fluorescence, higher = more signal.
Experiment [7] can be described thus: compound binding in COS7 lysate, probe aLAP1, primary screen, cell lysate, small-molecule microarray (AID 1124).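 Note: lysate comes from COS7 cells expressing LAP1 and is applied at 0.3 µg/mL; score merges spot fluorescence near 667 nm with signal-to-noise over triplicate slides.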 Conditions: probe aLAP1, fluorescence, higher = more signal.
Experiment [8] concerns Sam68 (KHDRBS1). In words: Sam68 small-molecule binders, primary screen, biochemical, small-molecule microarray, 635 nm fluorescence (AID 1125).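 Note: score merges 667 nm channel intensity with signal to noise over triplicate slides.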 Conditions: small-molecule microarray binding, higher = more signal.
In experiment [9] the test system is Chordin-like protein 2 (CHRDL2). In words: CHRDL2 small-molecule binders, primary screen, biochemical, small-molecule microarray, 635 nm fluorescence (AID 1126).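 Note: printed compound slides probed with Chrdl2 protein at 4 µg/mL for 1 h at 4 C; score merges 667 nm emission intensity with signal to noise over three replicate slides.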 To be noted: small-molecule microarray binding, fluorescence 635 nm; higher = more signal.
The target in experiment [10] is Concanavalin-A (Canavalia ensiformis) (UniProt P02866). In words: ConA small-molecule binders, primary screen, artefact control for SMM control protein annotation, biochemical, small-molecule microarray, Alexa647 label, 635 nm (AID 1127).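 Note: z combines 667 nm emission intensity with signal-to-noise across three replicate slides.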 To be noted: ConA-A647 binding fluorescence, higher = more signal.

Calls of active or inactive are those of the source.

Albumin (Bos taurus), sequence (P02769 whole entry, looked up): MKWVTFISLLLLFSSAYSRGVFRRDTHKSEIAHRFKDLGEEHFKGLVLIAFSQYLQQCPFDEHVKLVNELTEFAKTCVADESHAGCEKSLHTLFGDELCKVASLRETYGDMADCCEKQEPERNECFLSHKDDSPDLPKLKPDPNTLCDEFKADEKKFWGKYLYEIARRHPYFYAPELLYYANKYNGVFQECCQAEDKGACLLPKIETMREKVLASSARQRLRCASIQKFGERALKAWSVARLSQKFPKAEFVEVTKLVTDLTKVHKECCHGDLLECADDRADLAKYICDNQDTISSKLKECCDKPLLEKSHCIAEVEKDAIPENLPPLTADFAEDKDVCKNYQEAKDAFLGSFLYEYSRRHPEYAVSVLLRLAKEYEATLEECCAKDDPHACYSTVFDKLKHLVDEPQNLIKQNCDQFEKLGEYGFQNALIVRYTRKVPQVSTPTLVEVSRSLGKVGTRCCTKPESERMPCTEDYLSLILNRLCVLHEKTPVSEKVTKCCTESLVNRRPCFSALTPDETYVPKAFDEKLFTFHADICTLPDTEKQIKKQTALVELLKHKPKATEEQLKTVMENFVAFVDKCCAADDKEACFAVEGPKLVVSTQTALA
Concanavalin-A (Canavalia ensiformis), sequence (P02866 whole entry, looked up): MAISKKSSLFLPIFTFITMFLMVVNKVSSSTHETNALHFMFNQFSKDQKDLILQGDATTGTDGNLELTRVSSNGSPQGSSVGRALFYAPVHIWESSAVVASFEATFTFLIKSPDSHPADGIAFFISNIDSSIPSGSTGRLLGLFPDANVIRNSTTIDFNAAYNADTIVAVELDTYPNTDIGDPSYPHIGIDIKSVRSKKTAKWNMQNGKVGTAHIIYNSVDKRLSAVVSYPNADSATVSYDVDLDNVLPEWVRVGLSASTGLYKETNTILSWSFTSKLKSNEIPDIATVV

As to `CCN1C(=O)[C@H]2[C@H]3[C@H](O)[C@H](O)CC(=O)[C@H]3CC[C@H]2C1=O`, the composite z-score in experiment [1] is 0.234; in [3], -0.0921; in experiment [4], -0.0793; in experiment [5] it was 0.0164; in experiment [6], -0.209; in experiment [7], 0.0555. Further, the figures for the composite z-score in experiment [8], in experiment [9] and in [10] were 0.47, 0.689 and 0.541, respectively. The composite Z-score in experiment [2] was -0.274 (inactive).

As to `CON=CC[C@@H]1C=C[C@H](OC(C)=O)[C@@H](COC(C)=O)O1`, the composite z-score in [1] is -0.714; in experiment [3], 0.287; in experiment [4], 0.0007; in experiment [5] it was 0.397; in experiment [6], 0.043; in experiment [7], 0.18. In addition, the figures for the composite z-score in experiment [8], in [9] and in experiment [10] were -0.0499, 0.679 and -0.32, respectively. For the same molecule, the composite Z-score in experiment [2] is 1.33 (inactive).

For the molecule `COC(=O)CC=C[C@@H](C)[C@H](OCc1cccc(-c2ccccc2)c1)C1CCCCC1`, the composite z-score was 0.0024 in [1]; -0.195 in experiment [3]; -0.109 in [4]; 0.942 in experiment [5]; -0.159 in experiment [6]; 0.0206 in experiment [7]. Also, the composite z-score in [8] is -0.679; in experiment [9] it was 1.23; in experiment [10], 0.923. For the same molecule, the composite Z-score in [2] is 0.369 (inactive).

With `CCOC(=O)[C@H](CC(C)C)NC(=O)CCC1CC(OC(=O)NCc2cccc3ccccc23)CC2(CCCC(COC(=O)NCc3ccncc3)O2)O1` (stereo not given in full), the composite z-score in experiment [1] is 0.323; in experiment [3], -0.0658; in experiment [4] it was -0.14; in [5] it was 0.215; in experiment [6], 0.502; in experiment [7], 0.218. The composite z-score in experiment [8] amounted to 1.29; in experiment [9], 0.351; in experiment [10], 0.67. For the same molecule, the composite Z-score in experiment [2] is -0.0775 (inactive).

For the molecule `CO[C@H]1COC(=O)CC=C[C@H](C)[C@@H](OC)COC(=O)[C@@H](C)COC(=O)CC=C[C@@H]1C`, the composite z-score in [1] is -0.93; in experiment [3], -0.0647; in [4], -0.146; in experiment [5], -0.535; in experiment [6] it was -0.25; in experiment [7] it was -0.145. Also, the composite z-score was -0.132 in [8], 1.51 in [9] and -1.85 in experiment [10]. Further, the composite Z-score in experiment [2] is 0.793 (inactive).

Take `CCOC(=O)NN=C1C[C@@H](O)[C@@H](O)[C@@H]2[C@@H]3C(=O)N(C(C)(C)C)C(=O)[C@@H]3CC[C@H]12`: the composite z-score in experiment [1] was -0.385; in experiment [3], 0.0431; in experiment [4], 0.272; in [5], -0.257; in experiment [6], -0.227; in experiment [7], -0.207. For the same molecule, the composite z-score was 0.129 in experiment [8], 0.743 in [9] and 0.383 in experiment [10]. The composite Z-score in [2] was 0.288 (inactive).

As to `CCOC(=O)C1=NO[C@]2(C=C(Br)C3(OCCCO3)[C@H]3O[C@H]32)C1`, the composite z-score is 0.653 in experiment [1]; -0.239 in experiment [3]; -0.0907 in [4]; 0.114 in [5]; -0.263 in experiment [6]; -0.157 in experiment [7]. The composite z-score in [8] was -0.638; in experiment [9], -0.31; in experiment [10] it was -0.586. For the same molecule, the composite Z-score in experiment [2] is -0.455 (inactive).

For `C=CC[C@@H]1C=C[C@H](ON=C[C@@H](C)[C@H](OCc2ccccc2)C(C)C)[C@@H](CO)O1`, the composite z-score in experiment [1] is 0.744; in [3] it was -0.276; in experiment [4] it was -0.221; in experiment [5], -0.115; in [6], 0.502; in experiment [7] it was 0.103. The composite z-score was 0.0186 in experiment [8], 0.157 in [9] and -0.817 in [10]. Further, the composite Z-score in experiment [2] is -0.315 (inactive).

Take `O=C1C=C[C@@H](O)[C@@H]2[C@@H]3C(=O)N(c4ccc(F)cc4F)C(=O)[C@@H]3CC[C@@H]12`: the composite z-score in [1] was 0.351; in experiment [3], 0.0409; in [4], -0.0772; in experiment [5] it was -0.0233; in experiment [6], -0.303; in experiment [7] it was -0.113. The composite z-score in [8] stood at 0.157; in [9] it was 0.717; in [10], 0.753. In addition, in [2], the composite Z-score is 0.331 (inactive).

Turning to `CCOC(=O)[C@H](Cc1ccccc1)NC(=O)CCC1CC(OC(=O)NCCc2ccc(F)cc2)CC2(CCCC(COC(=O)NCCc3ccccc3OC)O2)O1` (stereo not given in full), the composite z-score in experiment [1] was 0.667; in [3], -0.0984; in experiment [4] it was -0.14; in experiment [5] it was 0.303; in [6], 1.46; in experiment [7], 0.854. The values for the composite z-score in experiment [8], in [9] and in [10] were 1.12, 0.405 and 1.09, respectively. The composite Z-score in experiment [2] is -0.449 (inactive).

In the case of `C=CC[C@@H]1C=C[C@H](ON=C(C)CCC(=O)OC[C@H]2O[C@H](c3ccccc3)C=C[C@@H]2Oc2ccc(OC)cc2)[C@@H](CO)O1`, the composite z-score in experiment [1] is -0.1; in [3] it was -0.171; in [4], -0.177; in experiment [5], -0.273; in experiment [6], 0.342; in [7], -0.0007. The values for the composite z-score in experiment [8], in experiment [9] and in experiment [10] were 0.144, -0.0018 and -0.152, respectively. The composite Z-score in experiment [2] was 0.741 (inactive).

For the molecule `O=C1C[C@@H](O)[C@@H](O)[C@@H]2[C@@H]3C(=O)N(C[C@@H]4CCCO4)C(=O)[C@@H]3CC[C@@H]12`, the composite z-score in experiment [1] is -0.0039; in [3], 0.0547; in experiment [4], -0.111; in experiment [5] it was -0.0061; in experiment [6], 0.725; in experiment [7], 0.181. For the same molecule, the composite z-score in experiment [8] is 0.666; in experiment [9], 0.348; in [10], 0.852. For the same molecule, the composite Z-score in experiment [2] is -0.286 (inactive).

Regarding `CO[C@@H]1COC(=O)CC=C[C@@H](C)[C@H](OC)COC(=O)[C@@H](C)COC(=O)CC=C[C@H]1C`, the composite z-score was -0.797 in [1]; -0.055 in experiment [3]; -0.124 in experiment [4]; -0.679 in experiment [5]; -0.824 in experiment [6]; -0.0936 in experiment [7]. For the same molecule, the composite z-score was -0.983 in experiment [8], 1.47 in experiment [9] and -0.423 in experiment [10]. Moreover, the composite Z-score in experiment [2] is 0.0068 (inactive).

The values above are taken from PubChem BioAssay.
